Experimental data reported in PubChem BioAssay (NCATS).
Records with an inconclusive call do not appear. Entries that show only a call come without a potency. Active and inactive are the calls of the source. The call rests on the fitted dose curve; in most records, active means well fitted inhibition curve with a large enough effect; inconclusive means small, poorly fitted or top-dose-only effect; inactive means flat fitted curve, though single readings scatter.

Test system: 7G8
Experiment: qHTS profiling for inhibitors of Plasmodium falciparum proliferation (AID 504749); further: nearly all actives have a fitted effect of over 60% in size
Settings: P. falciparum in erythrocytes, SYBR Green DNA, 72 h; series mostly up to 28.7 µM
How it was run: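 Three-day growth assay of blood-stage parasites in erythrocytes (0.3% parasitemia, 2.5% hematocrit) at 37 C, 5% CO2, quantified by SYBR Green DNA staining after overnight detergent lysis.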
Potency means the concentration at half of the fitted maximal effect.

Question: `O[C@@H](c1cc(C(F)(F)F)nc2c(C(F)(F)F)cccc12)[C@H]1CCCCN1` was tested. Which Potency did it give?
Answer: 0.0079 µM (active)

Question: With `C/C=C/c1ccc(O)c(OC)c1` as the molecule, how does the Potency read?
Answer: 10 µM (active)

Question: `OC1C(O)C(O)C(O)C(O)C1O` (stereo not given) was tested. Which Potency did it give?
Answer: inactive

Question: With `C[N+]1(CC2COC(c3ccccc3)(C3CCCCC3)O2)CCCCC1` (stereo not given) as the molecule, how does the Potency read?
Answer: 2.51 µM (active)

Question: For `C[C@@H](O)[C@H]1C(=O)N2C(C(=O)O)=C(S[C@@H]3CN[C@H](CNS(N)(=O)=O)C3)[C@H](C)[C@H]12`, which Potency is on record?
Answer: inactive

Question: Which Potency does the source give for `CC(=O)Nc1ccc(CC(=O)O)cc1` here?
Answer: inactive

Question: Which Potency does the source give for `O=C(Nc1ccc([N+](=O)[O-])cc1)Nc1ccc([N+](=O)[O-])cc1` here?
Answer: 1.41 µM (active)

Question: `CC(C)Cc1ccc(CC(=O)O)cc1` was tested. Which Potency did it give?
Answer: inactive

Question: Which Potency does the source give for `O=C(Nc1cccc(C2=NCCN2)c1)Nc1cccc(C2=NCCN2)c1` here?
Answer: 0.398 µM (active)

Question: For `Cc1ccccc1OCC(O)CO` (stereo not given), which Potency is on record?
Answer: inactive

Question: How did the Potency turn out when `CN(Cc1ccc(C(C)(C)C)cc1)Cc1cccc2ccccc12` was run?
Answer: 11.2 µM (active)

Question: `NS(=O)(=O)c1cc(C(=O)O)cc(N2CCCC2)c1Oc1ccccc1` was tested. Which Potency did it give?
Answer: inactive

Question: How did the Potency turn out when `CCCCCCCCCCCCSCCOCCO` was run?
Answer: inactive

Question: For `CCCCC(CC)COC(=O)c1ccc(N(C)C)cc1` (stereo not given), which Potency is on record?
Answer: inactive

Question: `CC[C@H](c1ccc(O)cc1)[C@@H](CC)c1ccc(O)cc1` was tested. Which Potency did it give?
Answer: inactive
